Data published in PubChem BioAssay (NCATS).
Inconclusive results are not listed. Entries that show only a call come without a potency. Activity calls are given as the source filed them. Calls come from the whole dose curve; as a rule, active = well fitted cell-killing curve with a large enough effect; inconclusive = small, poorly fitted or top-dose-only effect; inactive = flat fitted curve, though single readings scatter.
Potency is the fitted concentration of half-maximal effect.

Test: Panc-1005 Cancer Cell Toxicity qHTS against the NCATS CANVASS Library (AID 1347349); note: nearly all actives have a fitted effect of over 60% in size
Conditions: Panc-1005 viability, CellTiter-Glo luminescence, 72 h; series mostly up to 38.3 µM
Description: Natural products and their derivatives continue to be wellsprings of nascent therapeutic potential. However, many laboratories have limited resources for biological evaluation, leaving their previously isolated or synthesized compounds largely or completely untested. To address this issue, the Canvass library of natural products was assembled (https://tripod.nih.gov/canvass), in collaboration with academic and industry researchers, for quantitative high-throughput screening (qHTS) across a diverse set of cell-based and biochemical assays. The pure (>85% purity by liquid chromatography/mass spectrometry [LC/MS]) Canvass library of 346 natural products were submitted by 45 academic laboratories and companies around the world. We collected pure natural products to circumvent deconvolution and structure elucidation due to time and resource limitations. The library was formatted into 1536-well plates and evaluated in 50 qHTS (in an 11-pnt concentration series) bioassays with broad scope of disease-relevant mechanisms. The resulting data set from 50 different assays was then systematically analyzed to identify overall trends and specific natural products with interesting biological activities. Reported herein are the results of each individual qHTS and their corresponding assay protocol. National Center for Advancing Translational Sciences (NCATS), Rockville, MD National Institute of Health (NIH), Bethesda, Maryland
Cancer Cell Toxicity protocol for cell lines COV-362, OV-KATE, OV-SAHO, UWB1.289, UWB1.289-WTBRCA1, HEK-293, HPAF-II, Panc-1005, SW1088, or U-118MG. 1. In a 1536 well, white solid bottom tissue culture plates (Corning 7494), corresponding cells (COV-362, OV-KATE, OV-SAHO, UWB1.289, UWB1.289-WTBRCA1, HEK-293, HPAF-II, Panc-1005, SW1088, or U-118MG) were dispensed in each well at a final concentration of 1000 cells / well (6uL volume) using the Multidrop Combi (Thermo Fisher Scientific) dispenser. 2. The plates were incubated for 4 hours at 37 degrees C/5% CO2/95% Rh. 3. Compounds were pin transferred (~23nL volume) via Wako Pin-tool (Wako Automation, Richmond VA) equipped with a 1536 pin head. The assay plates were treated with compounds in an 11-pnt concentration series with a final concentration range of […] to 85uM. 4. Bortezomib was used as a single dose control (0.5mM column 4, rows 1 - 32) at a final concentration of 1.9uM and as a 16pnt titration (1mM; 1:2 dilution; 16-points; n = 2; column 3, rows 1 - 32) with final concentration range of 0.1nM - 3.8uM. 5. The assay plates were incubated for 72 hours at 37 degrees C/5% CO2/95% Rh. 6. 3uL CellTiter-Glo detection reagent was then added to the plates (columns 2 - 48, rows 1 - 32) and incubated at room temperature for additional 15min. 7. Luminescence signal was acquired via the ViewLux plate reader (PerkinElmer) using a clear filter, 2 second exposure and 2x binning settings.
With `CNCCc1ccccc1` the Potency was “inactive”. With `COC(=O)C1=C2Nc3ccccc3[C@@]23CCN2CC(C(C)=O)C1C[C@H]23` (some centres undefined) the Potency was “inactive”. For `CC[N@@+]1([O-])C[C@]2(C)CC[C@@H](O)[C@@]34C5C[C@H]6CC[C@@]5(C(C[C@H]23)C41)[C@H](O)[C@@]6(O)CO` (some centres undefined), the Potency was “inactive”. In the case of `C/C=C1/CN2CC[C@]34C(=Nc5ccccc53)[C@@H]2C[C@@H]1[C@H]4C(=O)OC`, the Potency was “inactive”. For `CCCCC[C@@H]1OC(=O)[C@@H](C)N(C)C(=O)[C@H](CCCCC)OC(=O)C(C)N(C)C(=O)[C@H](CCCCC)OC(=O)[C@@H](C)N(C)C(=O)[C@H](CCCCC)OC(=O)C(C)N(C)C1=O` (some centres undefined), the Potency was 8.41 µM (active). With `NCCc1ccccc1` the Potency was “inactive”. For `CC[C@@H]1CN2CC[C@@]3(O)C(=Nc4cccc(OC)c43)[C@@H]2C[C@@H]1/C(=C\OC)C(=O)OC`, the Potency was “inactive”. In the case of `CN(C)Cc1c[nH]c2ccccc12`, the Potency was “inactive”. In the case of `CO[C@@H](/C=C/CC/C=C/C(=O)O)[C@@H](O)[C@H](C)[C@@H](O)/C(C)=C/[C@H](C)C(=O)CCCC1CC(=O)NC(=O)C1`, the Potency was “inactive”. In the case of `C[C@]12CC(O)C3[C@@H](CCC4C[C@@H](O)CC[C@@]43CO)[C@@]1(O)CCC2C1=CC(=O)OC1` (some centres undefined), the Potency was “inactive”. With `CC=C1CN(C=O)[C@H]2C[C@@H]1[C@@H](C(=O)OC)[C@@]13CCOC21Nc1ccccc13` (some centres undefined) the Potency was “inactive”. With `CC1=CC(=O)C2=C(C)C[C@H](O)[C@@H]3[C@H](OC(=O)[C@@H]3C)[C@@H]12` the Potency was “inactive”. For `COc1ccc(C23Oc4cc(OC)cc(OC)c4[C@](O)([C@H](c4ccccc4)C2C(=O)NCCCCNC(=O)c2ccccc2)[C@@H]3O)cc1` (some centres undefined), the Potency was “inactive”. In the case of `CNCCc1c[nH]c2ccccc12`, the Potency was “inactive”. For `O=C(c1ccccc1O)c1[nH]c(Cl)c(Cl)c1-n1c(C(=O)c2ccccc2O)cc(Cl)c1Cl`, the Potency was 2.11 µM (active). With `CC(=O)N[C@H]1CCN2CCC[C@H]12` the Potency was “inactive”. For `CO[C@H](c1ccccc1)[C@H]1NC(=O)C(C)NC(=O)C(C[C@@H](C)CO)N(C)C(=O)[C@@H](C(O)c2cn(C(C)(C)C3CO3)c3ccccc23)NC(=O)C(C(C)C=C(C)C)NC(=O)C(CC(C)C)N(C)C(=O)C(C(C)C)NC1=O` (some centres undefined), the Potency was “inactive”. For `CO[C@@H](/C=C/CC/C=C/C(=O)O)[C@@H](O)[C@H](C)/C=C(\C)[C@@H](O)[C@H](C)C(=O)CCCC1CC(=O)NC(=O)C1`, the Potency was “inactive”. For `CC1=CC2CC[C@@H]3[C@@H](C)C[C@H](C)[C@@H](C1)N23` (some centres undefined), the Potency was “inactive”. For `C[C@@H]1CC[C@@H](c2ccoc2)N2C[C@@]3(CC[C@@H]12)CS[C@@]1(CC[C@H]2[C@H](C)CC[C@@H](c4ccoc4)N2[C@@H]1O)C3`, the Potency was 5.3 µM (active). For `CCN1C[C@]2(C)CC[C@H](O)[C@]34C1C(C[C@H]23)[C@@]12CC[C@H](CC14)[C@](O)(COC(=O)c1ccc(OC)c(OC)c1)[C@H]2O` (some centres undefined), the Potency was “inactive”. With `CCC[C@H]1CC[C@H]2[C@H](C)CCC[C@H]2N1` the Potency was “inactive”. With `COc1ccc2c(c1)[nH]c1c(C)nccc12` the Potency was 30.6 µM (active). For `c1ccc2c3c([nH]c2c1)CNCC3`, the Potency was “inactive”. For `CCC(=O)CCCCC[C@@H]1NC(=O)[C@H]2CCCCN2C(=O)[C@H]([C@@H](C)CC)NC(=O)[C@H](Cc2cn(OC)c3ccccc23)NC1=O`, the Potency was 0.668 µM (active). In the case of `CNCCc1ccc(O)cc1`, the Potency was “inactive”. For `CN1C(=O)[C@]23CC4C(C)(C)[C@@]5(C[C@@]41CN2CC[C@@]3(C)O)C(=O)Nc1c5ccc2c1OC=CC(C)(C)O2` (some centres undefined), the Potency was “inactive”. For `CCCC[C@@H]1CC[C@H]2CCCC(CCC)N12` (some centres undefined), the Potency was “inactive”. For `CCN1C[C@]2(C)CC[C@@H](O)[C@]34C1[C@H](C[C@H]23)C12CCC(CC14)[C@](O)(CO)[C@H]2O` (some centres undefined), the Potency was “inactive”.
